# Measurements published in the OligoGym collection.
# Target: ANKRD22
# Experiment: pooled miR-30 sensor sort-seq; sequence = guide strand
# Conditions: shRNA
# Also: reference of the scale not given here.
row,Sequence,sensor-assay potency score (higher = more potent)
1,TAAATTTTTTCTTCACAGCATA,-1.16
2,TTGACATTAGCATTTCTTCTTA,-0.439
3,TATCCAGTGAGCTCTCACCATG,-1.62
4,TACAAGAGCCTCATTCTGCTTT,-0.0713
5,ATCTGTAGCATTAACTTCGACG,-1.27
6,TTGTCTTTGATACCATGAGGAA,-1.48
7,TTTTGAGGTTGACATTAGCATT,-1.7

# Target: ANKRD23
# Experiment: as above
# Conditions: shRNA
row,Sequence,sensor-assay potency score (higher = more potent)
1,TAATTTGAAACGTACAGACGGT,0.00484
2,TTAAGATTCACTTTCTGGCGTT,-0.127
3,TTTTCCACATAGTAACAACAGC,-1.09
4,TTCCAATTTCAGCTTCTCCCGG,-0.86
5,TGTCTCAGTCGCTTTTTCCGTC,-0.0673
6,TCTTTCTCCACTTACCAACTGC,-0.293
7,AAATCTTTCAAGTTTCTTCTTC,0.216
8,TTCATGGCTTTGTAGCTGCCGT,-0.986
9,TTCTCCACTTACCAACTGCTGA,-0.872
10,TAGAGCAGCAGTAGCTTCATGG,-0.653
11,TTATCCAGATTAAATCTGGTAC,-0.803
12,TCTTTGAACCAAGTTTTCCAAG,-1.3

# Target: ANKRD40
# Experiment: as above
# Conditions: shRNA
row,Sequence,sensor-assay potency score (higher = more potent)
1,TTGATCTGGATTAACACCCAGC,-0.194
2,TTTTGTGGTAAGAATTTCTTTG,-0.767
3,TAACAGGTAAGAGACCACCTGA,-0.364
4,TTCCTTAACAGAGTATTGGGTA,0.698
5,TTGTCCTTCCTTAACAGAGTAT,-0.746
6,TTGGAGTCGAGCAACATCCTTG,-0.239
7,TATCATCAGAACCAGTTCCAGC,-0.968
8,TAACTTTCTGATCTTCTCCACT,-1.02
9,TGATCTTCTCCACTTGATCTGG,-0.74
10,TCGAGCAACATCCTTGTCCTTC,-0.697
11,TTCACTTATCATCAGAACCAGT,-0.41
12,ATTATTTTCACTTATCATCAGA,-0.625

# Target: ANKRD53
# Experiment: as above
# Conditions: shRNA
row,Sequence,sensor-assay potency score (higher = more potent)
1,TTTCTGATAGCAGCTTCTCTGA,-1.05
2,AAACTTGTACTCCTCTACCAGG,-1.13
3,TCTGATAGCAGCTTCTCTGAGA,-0.337
4,TGATAGTAGAGAAATGTCCTGC,0.127
5,TTCATTTTCGTCATCTCACGGG,0.469
6,TTGACCTTGATACTCAATCAGG,-0.673
7,TTGGACTCCGCGTCAGTCCAGG,-1.11
8,TTTCTGAGTGCCAGCTTCCGGA,-1.18
